Values joined by “and” are separate entries in the source; they are usually repeats but may differ in a detail not shown here. Equal values may be shown once. Active and inactive are the calls of the source.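 Rule for the calls, unless noted: active = inhibition above the screen-wide mean plus 3 SD, about 51%; inactive = the rest.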

Inhibition and differentiation response data for 39 compounds are collected here from PubChem BioAssay.

For the first assay, the target named is ATP-binding cassette sub-family B member 6 (Homo sapiens) (UniProt Q9NP58). Put plainly: ABCB6 transporter inhibitors, pilot screen, K562-ABCB6 cells, flow cytometry, validation set (AID 588550).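 Note: 0% = DMSO wells and 100% = benzethonium chloride 70 µM positive control.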 Conditions: K562-ABCB6 porphyrin accumulation, 1 h, at 10 µM, hits give high values.
Sequence of ATP-binding cassette sub-family B member 6 (Homo sapiens) (Q9NP58 whole entry, looked up): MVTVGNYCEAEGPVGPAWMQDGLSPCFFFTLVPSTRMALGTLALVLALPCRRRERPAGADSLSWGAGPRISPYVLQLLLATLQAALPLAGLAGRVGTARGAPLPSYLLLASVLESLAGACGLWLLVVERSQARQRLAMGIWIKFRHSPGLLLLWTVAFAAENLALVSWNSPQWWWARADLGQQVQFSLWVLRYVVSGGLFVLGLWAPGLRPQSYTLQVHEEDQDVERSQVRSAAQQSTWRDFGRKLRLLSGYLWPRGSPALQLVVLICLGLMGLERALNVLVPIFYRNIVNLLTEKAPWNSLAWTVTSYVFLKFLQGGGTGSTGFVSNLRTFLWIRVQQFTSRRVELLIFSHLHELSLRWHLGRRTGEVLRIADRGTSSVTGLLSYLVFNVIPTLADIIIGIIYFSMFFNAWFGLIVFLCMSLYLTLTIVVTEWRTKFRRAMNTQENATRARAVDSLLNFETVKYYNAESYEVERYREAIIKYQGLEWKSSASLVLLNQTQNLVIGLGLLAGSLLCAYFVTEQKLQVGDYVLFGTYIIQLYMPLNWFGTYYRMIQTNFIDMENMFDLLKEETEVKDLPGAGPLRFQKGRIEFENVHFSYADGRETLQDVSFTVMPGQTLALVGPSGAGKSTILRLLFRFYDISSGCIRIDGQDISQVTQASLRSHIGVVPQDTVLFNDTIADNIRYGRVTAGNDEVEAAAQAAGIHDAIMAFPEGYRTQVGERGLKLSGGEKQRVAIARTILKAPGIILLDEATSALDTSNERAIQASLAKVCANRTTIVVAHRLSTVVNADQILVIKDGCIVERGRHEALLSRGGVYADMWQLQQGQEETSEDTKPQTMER
For orientation: inhibition means the drop in the measured response relative to a control, in per cent. For `Cc1nc(-c2coc3c(CN(C)C)c(O)ccc3c2=O)cs1`, the inhibition was 11% (inactive).
Same read-out and setting: the figure for `COCCCN1C(=O)C(=O)/C(=C(/O)c2ccc3c(c2)CC(C)O3)C1c1cccnc1` (stereo not drawn) is 4% (inactive); for `O=C(Nc1ccccc1C(=O)N1CCCCCC1)c1ccccc1Cl` it is 7% (inactive).
The same measure, in the same setting: the same measure for `Fc1ccc(-c2cc(-c3ccccc3)nc(-n3cccn3)n2)cc1`: 2% (inactive); for `NS(=O)(=O)c1cc2c(cc1Cl)NC(C(Cl)Cl)NS2(=O)=O` (stereo not drawn): 4% (inactive).
`CCC(C(=O)Nc1ccc2c(c1)OCCO2)c1ccccc1` (stereo not drawn): the inhibition was -7% (inactive).
The same measure, in the same setting: the figure for `c1ccc(CNc2ncnc3nc[nH]c23)cc1` is 3% (inactive); for `Cc1cc(/C=N/O)c(C)n1-c1ccc(Br)cc1` it is -1% (inactive); for `COc1ccc(/C=C/C(=O)c2cc3cccc(OC)c3oc2=O)cc1` it is -11% (inactive).
Still for that read-out and setting: the figure for `Cc1ccc(C2=NOC(=O)/C2=C\C=C\c2ccccc2)cc1` is -16% (inactive); for `CCc1ccc(/C=C2\Oc3cc(OC(=O)N4CCOCC4)ccc3C2=O)cc1` it is 0% (inactive); for `COc1cc(NC(=S)NN2CCN(C)CC2)cc(OC)c1OC` it is 13% (inactive).
On the same count and under the same terms, the same measure for `C[C@]12CCC3C(CC=C4C[C@@H](O)CC[C@@]43C)C1CCC2[C@]1(C)CCC(=O)O1` (stereo partly drawn): 9% (inactive).
Turning to `COC(=O)c1cc(OC)c(OC)cc1NC(=O)CN1C(=O)c2ccccc2C1=O`, the inhibition is 2% (inactive).
As to `c1ccc(CN(CC2=NCCN2)c2ccccc2)cc1`, the inhibition is -5% (inactive) and 12% (inactive).
As to `Cc1oncc1C(=O)Nc1ccc(C(F)(F)F)cc1`, the inhibition is -7% (inactive).
Consider `Cn1cc(C2N3CC4(C)CN2CC(C)(C3)C4=O)c2ccccc21` (stereo not drawn), for which the inhibition was -4% (inactive).
For the compound `CCCCOc1cc(C(=O)NCCN(CC)CC)c2ccccc2n1`, the inhibition was 11% (inactive) and 10% (inactive).
On the same count and under the same terms, the same measure for `O=C(CSCc1ccccc1)NCCCN1CCOCC1`: 15% (inactive); for `COC(=O)c1ccc(OCCCCN2CC(C)OC(C)C2)cc1` (stereo not drawn): 5% (inactive); for `CCOc1ccc(C(=O)NC(C)C2COc3ccccc3O2)cc1` (stereo not drawn): 1% (inactive).
Regarding `CSCC[C@H](NC(=O)OC(C)(C)C)C(=O)N1CCC(C(=O)N[C@@H](C)C(=O)O)CC1`, the inhibition is 8% (inactive).
Still for that read-out and setting: the same measure for `O=C(N/C(=C/C=C\c1ccccc1)C(=O)N1CCOCC1)c1ccc(Br)cc1`: 2% (inactive).
The same measure, in the same setting: the figure for `COc1ccc2[nH]c(=O)c(CN(C(=O)c3ccco3)C(C)C)cc2c1` is 9% (inactive); for `COc1cc(-c2cccs2)cc(=O)c2c(C)oc(C)c12` it is 2% (inactive).
Regarding `CCC(=O)O[C@]1(C(=O)CCl)[C@@H](C)C[C@H]2[C@@H]3CCC4=CC(=O)C=C[C@]4(C)[C@@]3(F)[C@@H](O)C[C@@]21C`, the inhibition was -10% (inactive).
Same read-out and setting: the same measure for `COCCN(CCOC)Cc1c(C)[nH]c2c(C)c(C)ccc2c1=O`: -9% (inactive); for `COc1ccccc1/C=C/C(=O)OCCN1CCOCC1`: -9% (inactive); for `c1ccc(Cn2nnc3cnccc32)cc1`: 9% (inactive).
The same measure, in the same setting: the same measure for `Nc1cnn(C2OC(CO)C(O)C2O)c(=O)n1` (stereo not drawn): 0% (inactive); for `Cc1ccc(C(=O)Nc2ccccc2C(=O)NC(C(=O)O)C(C)C)cc1` (stereo not drawn): 3% (inactive); for `NC(CO)C(=O)NNCc1ccc(O)c(O)c1O` (stereo not drawn): 5% (inactive).
Same read-out and setting: the same measure for `CC12CCCCN1CCCc1c2[nH]c2ccccc12` (stereo not drawn): -49% (inactive); for `CN(C)CCN(Cc1ccc(Cl)cc1)c1ccccn1`: 8% (inactive); for `CSc1cccc(NC(=O)/C=C/c2ccccc2)c1`: 10% (inactive).
Consider `Cc1oc2cc(O)cc(O)c2c(=O)c1-c1ccc2c(c1)OCCCO2`, for which the inhibition is 8% (inactive).
On the same count and under the same terms, the same measure for `CNC(=O)Oc1ccc2c(c1)[C@]1(C)CCN(C)[C@@H]1N2C`: 4% (inactive); for `CCCCNc1ccc(C(=O)OCCN(C)C)cc1`: 15% (inactive).
On the same count and under the same terms, the figure for `O=C(COc1cc(O)c2c(=O)c3ccccc3oc2c1)OCc1ccccc1` is 0% (inactive).

System in another assay: not listed separately
Nature of the assay: promoters of myeloid differentiation in arrested cells, primary screen, cell-based, GFP/MAC1 double positive, flow cytometry, validation set (AID 588685;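 active = differentiation response of at least 50%, scaled between solvent and reference control, from cells with both markers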;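 note: compound exposure lasts four days before antibody staining and flow analysis; 0% = DMSO wells and 100% = 5 µM fulvestrant positive control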). Conditions: ER-HoxA9 marrow cells, hits give high values, normalized: vehicle 0, fulvestrant 100.
Turning to `Cc1nc(-c2coc3c(CN(C)C)c(O)ccc3c2=O)cs1`, the differentiation response is -1.64% (inactive).
On the same count and under the same terms, the figure for `COCCCN1C(=O)C(=O)/C(=C(/O)c2ccc3c(c2)CC(C)O3)C1c1cccnc1` (stereo not drawn) is -9.91% (inactive); for `O=C(Nc1ccccc1C(=O)N1CCCCCC1)c1ccccc1Cl` it is 8.02% (inactive).
Same read-out and setting: the figure for `Fc1ccc(-c2cc(-c3ccccc3)nc(-n3cccn3)n2)cc1` is 20.9% (inactive); for `NS(=O)(=O)c1cc2c(cc1Cl)NC(C(Cl)Cl)NS2(=O)=O` (stereo not drawn) it is -9.91% (inactive).
Regarding `CCC(C(=O)Nc1ccc2c(c1)OCCO2)c1ccccc1` (stereo not drawn), the differentiation response was -10.4% (inactive).
The same measure, in the same setting: the figure for `c1ccc(CNc2ncnc3nc[nH]c23)cc1` is 7.09% (inactive); for `Cc1cc(/C=N/O)c(C)n1-c1ccc(Br)cc1` it is -6.03% (inactive).
Turning to `COc1ccc(/C=C/C(=O)c2cc3cccc(OC)c3oc2=O)cc1`, the differentiation response is 2.74% (inactive).
Same read-out and setting: the same measure for `Cc1ccc(C2=NOC(=O)/C2=C\C=C\c2ccccc2)cc1`: -4.57% (inactive); for `CCc1ccc(/C=C2\Oc3cc(OC(=O)N4CCOCC4)ccc3C2=O)cc1`: 6.83% (inactive).
Regarding `COc1cc(NC(=S)NN2CCN(C)CC2)cc(OC)c1OC`, the differentiation response is 5.13% (inactive).
On the same count and under the same terms, the same measure for `C[C@]12CCC3C(CC=C4C[C@@H](O)CC[C@@]43C)C1CCC2[C@]1(C)CCC(=O)O1` (stereo partly drawn): -15.2% (inactive); for `COC(=O)c1cc(OC)c(OC)cc1NC(=O)CN1C(=O)c2ccccc2C1=O`: -23.2% (inactive).
Still for that read-out and setting: the same measure for `c1ccc(CN(CC2=NCCN2)c2ccccc2)cc1`: 15.6% (inactive) and -8.19% (inactive).
Same read-out and setting: the same measure for `Cc1oncc1C(=O)Nc1ccc(C(F)(F)F)cc1`: -4.99% (inactive); for `Cn1cc(C2N3CC4(C)CN2CC(C)(C3)C4=O)c2ccccc21` (stereo not drawn): -7.57% (inactive); for `CCCCOc1cc(C(=O)NCCN(CC)CC)c2ccccc2n1`: 7.87% (inactive) and 9.01% (inactive).
As for `O=C(CSCc1ccccc1)NCCCN1CCOCC1`, the differentiation response is -14.8% (inactive).
With `COC(=O)c1ccc(OCCCCN2CC(C)OC(C)C2)cc1` (stereo not drawn), the differentiation response was -11.9% (inactive).
On the same count and under the same terms, the figure for `CCOc1ccc(C(=O)NC(C)C2COc3ccccc3O2)cc1` (stereo not drawn) is 4.86% (inactive).
On the same count and under the same terms, the same measure for `CSCC[C@H](NC(=O)OC(C)(C)C)C(=O)N1CCC(C(=O)N[C@@H](C)C(=O)O)CC1`: 0.41% (inactive); for `O=C(N/C(=C/C=C\c1ccccc1)C(=O)N1CCOCC1)c1ccc(Br)cc1`: -6.96% (inactive); for `COc1ccc2[nH]c(=O)c(CN(C(=O)c3ccco3)C(C)C)cc2c1`: 0% (inactive).
The same measure, in the same setting: the same measure for `COc1cc(-c2cccs2)cc(=O)c2c(C)oc(C)c12`: 4% (inactive); for `CCC(=O)O[C@]1(C(=O)CCl)[C@@H](C)C[C@H]2[C@@H]3CCC4=CC(=O)C=C[C@]4(C)[C@@]3(F)[C@@H](O)C[C@@]21C`: -13.3% (inactive).
Turning to `COCCN(CCOC)Cc1c(C)[nH]c2c(C)c(C)ccc2c1=O`, the differentiation response was -10.4% (inactive).
The same measure, in the same setting: the same measure for `COc1ccccc1/C=C/C(=O)OCCN1CCOCC1`: -4.91% (inactive); for `c1ccc(Cn2nnc3cnccc32)cc1`: -10.4% (inactive); for `Nc1cnn(C2OC(CO)C(O)C2O)c(=O)n1` (stereo not drawn): -8.55% (inactive).
With `Cc1ccc(C(=O)Nc2ccccc2C(=O)NC(C(=O)O)C(C)C)cc1` (stereo not drawn), the differentiation response is -13.6% (inactive).
Still for that read-out and setting: the same measure for `NC(CO)C(=O)NNCc1ccc(O)c(O)c1O` (stereo not drawn): -8.96% (inactive); for `CC12CCCCN1CCCc1c2[nH]c2ccccc12` (stereo not drawn): 11% (inactive).
The same measure, in the same setting: the same measure for `CN(C)CCN(Cc1ccc(Cl)cc1)c1ccccn1`: -19.2% (inactive); for `CSc1cccc(NC(=O)/C=C/c2ccccc2)c1`: 9.01% (inactive); for `Cc1oc2cc(O)cc(O)c2c(=O)c1-c1ccc2c(c1)OCCCO2`: 12% (inactive).
On the same count and under the same terms, the same measure for `CNC(=O)Oc1ccc2c(c1)[C@]1(C)CCN(C)[C@@H]1N2C`: -4.99% (inactive).
Take `CCCCNc1ccc(C(=O)OCCN(C)C)cc1`: the differentiation response is 19.8% (inactive).
Still for that read-out and setting: the figure for `O=C(COc1cc(O)c2c(=O)c3ccccc3oc2c1)OCc1ccccc1` is 12.9% (inactive).
